# How the values were obtained:
# Assay in all cases: DAPPL (digital affinity profiling via proximity ligation, sequencing); 10 mM Tris-HCl pH 7.5, 50 mM NaCl, 1 mM DTT, 4% glycerol, room temperature, 30 min; GST-TFs on glutathione beads, 16-mer random dsDNA library, 0.1% formaldehyde crosslink after washing; high values mean tight binding
# FLI1 = biological target: T1, FLI1 (Homo sapiens, UniProt Q01543 1-452); conditions: protein: recombinant; tags: N-terminal GST; dsDNA, one strand shown
# T1 sequence: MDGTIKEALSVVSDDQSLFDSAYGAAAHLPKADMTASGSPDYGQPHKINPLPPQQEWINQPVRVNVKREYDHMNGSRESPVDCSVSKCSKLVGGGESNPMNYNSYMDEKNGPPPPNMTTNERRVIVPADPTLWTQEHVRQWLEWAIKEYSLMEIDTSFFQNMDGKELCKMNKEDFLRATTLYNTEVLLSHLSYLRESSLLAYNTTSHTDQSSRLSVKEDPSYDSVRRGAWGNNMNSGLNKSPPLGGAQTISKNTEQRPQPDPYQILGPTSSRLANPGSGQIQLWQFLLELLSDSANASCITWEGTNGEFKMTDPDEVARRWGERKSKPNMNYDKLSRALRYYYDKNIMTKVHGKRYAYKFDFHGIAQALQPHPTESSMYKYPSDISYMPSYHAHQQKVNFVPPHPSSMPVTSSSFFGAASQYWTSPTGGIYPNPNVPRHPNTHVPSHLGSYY
# Outline: (§1)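 The binding signal reported is, for every hexamer, its read frequency for a factor over its read frequency for the tag-only sample. Reads came from pools of yeast-expressed, GST-fused human transcription factors on glutathione beads, barcoded with DNA and mixed with that sample, which were incubated with 200 nmole of a random double-stranded 16-mer DNA library in Tris/NaCl/DTT/glycerol buffer at room temperature for 30 min. After washing, the pools were crosslinked with 0.1% formaldehyde, proximity-ligated with BsaI/T4 ligase for 1 h at 37 °C, PCR-amplified and sequenced on an Illumina NextSeq500.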
# ELK1 = biological target: T2, ELK1 (Homo sapiens, UniProt P19419 1-428); conditions: protein: recombinant; tags: N-terminal GST; dsDNA, one strand shown
# T2 sequence: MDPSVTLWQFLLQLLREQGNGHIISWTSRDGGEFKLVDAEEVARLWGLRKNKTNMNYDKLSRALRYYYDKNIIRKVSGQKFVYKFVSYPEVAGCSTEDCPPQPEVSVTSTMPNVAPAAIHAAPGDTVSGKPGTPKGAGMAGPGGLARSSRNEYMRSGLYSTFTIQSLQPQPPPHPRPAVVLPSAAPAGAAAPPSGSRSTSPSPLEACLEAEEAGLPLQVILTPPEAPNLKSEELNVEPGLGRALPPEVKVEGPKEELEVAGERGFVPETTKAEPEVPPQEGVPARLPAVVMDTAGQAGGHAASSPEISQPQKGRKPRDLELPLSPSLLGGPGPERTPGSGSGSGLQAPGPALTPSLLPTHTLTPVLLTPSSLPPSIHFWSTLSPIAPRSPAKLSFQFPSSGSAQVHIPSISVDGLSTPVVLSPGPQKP
# Outline: as §1
# GABPA = biological target: T3, GABPA (Homo sapiens, UniProt Q06546 1-454); conditions: protein: recombinant; tags: N-terminal GST; dsDNA, one strand shown
# T3 sequence: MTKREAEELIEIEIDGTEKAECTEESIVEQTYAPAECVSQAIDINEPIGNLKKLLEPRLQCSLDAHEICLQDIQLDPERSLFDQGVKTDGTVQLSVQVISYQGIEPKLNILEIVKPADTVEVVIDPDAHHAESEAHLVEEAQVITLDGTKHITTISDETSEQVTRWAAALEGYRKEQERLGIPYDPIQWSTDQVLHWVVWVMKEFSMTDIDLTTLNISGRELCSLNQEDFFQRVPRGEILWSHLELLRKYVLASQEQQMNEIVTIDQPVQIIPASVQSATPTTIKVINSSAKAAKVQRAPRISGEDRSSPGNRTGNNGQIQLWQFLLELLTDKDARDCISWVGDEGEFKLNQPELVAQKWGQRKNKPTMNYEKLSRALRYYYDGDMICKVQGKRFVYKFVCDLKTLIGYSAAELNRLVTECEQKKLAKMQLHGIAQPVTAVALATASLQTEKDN
# Outline: as §1
# ERG = biological target: T4, ERG (Homo sapiens, UniProt P11308 1-479); conditions: protein: recombinant; tags: N-terminal GST; dsDNA, one strand shown
# T4 sequence: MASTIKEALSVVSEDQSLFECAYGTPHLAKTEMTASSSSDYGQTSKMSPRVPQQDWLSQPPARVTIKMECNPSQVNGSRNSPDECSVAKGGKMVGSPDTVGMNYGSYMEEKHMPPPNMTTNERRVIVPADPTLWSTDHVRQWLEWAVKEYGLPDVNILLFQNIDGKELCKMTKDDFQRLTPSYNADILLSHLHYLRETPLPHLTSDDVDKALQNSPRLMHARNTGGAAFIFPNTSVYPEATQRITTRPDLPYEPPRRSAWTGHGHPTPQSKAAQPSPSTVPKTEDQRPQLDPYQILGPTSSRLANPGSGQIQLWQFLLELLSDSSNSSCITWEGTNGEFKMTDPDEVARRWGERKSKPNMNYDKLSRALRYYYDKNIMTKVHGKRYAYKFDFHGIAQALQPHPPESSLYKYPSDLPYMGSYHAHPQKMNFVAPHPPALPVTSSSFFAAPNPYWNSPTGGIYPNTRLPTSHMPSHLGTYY
# Outline: as §1
# ELF1 = ELF1 (Homo sapiens, UniProt P32519 1-619); conditions: protein: recombinant; tags: N-terminal GST; dsDNA, one strand shown
# ELF1, sequence (P32519 whole entry): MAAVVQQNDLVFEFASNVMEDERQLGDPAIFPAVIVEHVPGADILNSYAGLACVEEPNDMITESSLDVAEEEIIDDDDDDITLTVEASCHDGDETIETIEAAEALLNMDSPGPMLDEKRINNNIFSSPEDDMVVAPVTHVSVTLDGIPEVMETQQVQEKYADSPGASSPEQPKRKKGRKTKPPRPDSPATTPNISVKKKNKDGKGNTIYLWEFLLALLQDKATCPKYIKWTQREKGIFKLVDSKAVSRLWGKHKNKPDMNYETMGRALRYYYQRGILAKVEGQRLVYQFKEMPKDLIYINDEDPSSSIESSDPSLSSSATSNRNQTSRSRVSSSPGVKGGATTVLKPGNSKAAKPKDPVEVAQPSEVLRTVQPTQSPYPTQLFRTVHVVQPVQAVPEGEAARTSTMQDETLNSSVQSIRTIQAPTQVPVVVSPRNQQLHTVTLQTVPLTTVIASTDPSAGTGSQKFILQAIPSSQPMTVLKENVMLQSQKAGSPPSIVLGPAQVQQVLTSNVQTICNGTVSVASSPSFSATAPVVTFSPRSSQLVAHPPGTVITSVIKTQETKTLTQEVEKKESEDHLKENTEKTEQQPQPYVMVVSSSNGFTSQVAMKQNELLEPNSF
# Outline: as §1
# EHF = biological target: T5, EHF (Homo sapiens, UniProt Q9NZC4 1-300); conditions: protein: recombinant; tags: N-terminal GST; dsDNA, one strand shown
# T5 sequence: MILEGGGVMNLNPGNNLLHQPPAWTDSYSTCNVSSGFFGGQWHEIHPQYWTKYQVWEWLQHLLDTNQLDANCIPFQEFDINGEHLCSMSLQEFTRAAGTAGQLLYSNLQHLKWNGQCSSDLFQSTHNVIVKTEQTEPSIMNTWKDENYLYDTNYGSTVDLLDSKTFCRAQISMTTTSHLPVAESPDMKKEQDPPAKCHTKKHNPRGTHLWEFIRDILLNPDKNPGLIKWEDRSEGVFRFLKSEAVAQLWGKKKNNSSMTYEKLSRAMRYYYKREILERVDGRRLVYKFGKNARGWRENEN
# Outline: as §1
# SPI1 = SPI1 (Homo sapiens, UniProt P17947 1-270); conditions: protein: recombinant; tags: N-terminal GST; dsDNA, one strand shown
# Outline: as §1
# SPIB = SPIB (Homo sapiens, UniProt Q01892 1-262); conditions: protein: recombinant; tags: N-terminal GST; dsDNA, one strand shown
# SPIB, sequence (Q01892 whole entry): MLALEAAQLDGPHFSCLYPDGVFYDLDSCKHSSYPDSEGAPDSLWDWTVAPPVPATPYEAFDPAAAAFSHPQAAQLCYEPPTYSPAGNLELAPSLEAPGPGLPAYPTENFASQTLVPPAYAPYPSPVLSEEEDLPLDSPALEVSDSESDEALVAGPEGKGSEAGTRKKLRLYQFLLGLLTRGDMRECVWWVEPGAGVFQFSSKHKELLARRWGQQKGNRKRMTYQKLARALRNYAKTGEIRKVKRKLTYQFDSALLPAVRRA
# Outline: as §1
# ELK3 = biological target: T6, ELK3 (Homo sapiens, UniProt P41970 1-407); conditions: protein: recombinant; tags: N-terminal GST; dsDNA, one strand shown
# T6 sequence: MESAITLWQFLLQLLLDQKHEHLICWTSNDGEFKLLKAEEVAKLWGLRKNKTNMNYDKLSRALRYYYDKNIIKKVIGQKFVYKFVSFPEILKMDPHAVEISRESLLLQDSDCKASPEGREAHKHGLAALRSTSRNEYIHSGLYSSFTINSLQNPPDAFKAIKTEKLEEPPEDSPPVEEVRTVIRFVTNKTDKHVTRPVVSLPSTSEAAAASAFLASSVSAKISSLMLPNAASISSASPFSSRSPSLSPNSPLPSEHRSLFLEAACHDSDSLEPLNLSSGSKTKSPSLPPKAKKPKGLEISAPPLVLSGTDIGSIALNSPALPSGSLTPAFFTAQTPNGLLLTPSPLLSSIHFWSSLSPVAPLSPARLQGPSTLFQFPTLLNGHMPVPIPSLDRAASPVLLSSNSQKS
# Outline: as §1
# FEV = biological target: T7, FEV (Homo sapiens, UniProt Q99581 1-238); conditions: protein: recombinant; tags: N-terminal GST; dsDNA, one strand shown
# T7 sequence: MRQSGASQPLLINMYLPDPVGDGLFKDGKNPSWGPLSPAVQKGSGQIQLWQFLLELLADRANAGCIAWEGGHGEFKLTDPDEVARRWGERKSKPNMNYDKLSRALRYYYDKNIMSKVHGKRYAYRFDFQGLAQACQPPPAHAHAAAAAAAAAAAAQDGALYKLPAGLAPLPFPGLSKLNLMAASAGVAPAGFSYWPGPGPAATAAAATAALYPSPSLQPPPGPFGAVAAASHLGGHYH
# Outline: as §1
# ETV5 = ETV5 (Homo sapiens, UniProt P41161 1-510); conditions: protein: recombinant; tags: N-terminal GST; dsDNA, one strand shown
# ETV5, sequence (P41161 whole entry): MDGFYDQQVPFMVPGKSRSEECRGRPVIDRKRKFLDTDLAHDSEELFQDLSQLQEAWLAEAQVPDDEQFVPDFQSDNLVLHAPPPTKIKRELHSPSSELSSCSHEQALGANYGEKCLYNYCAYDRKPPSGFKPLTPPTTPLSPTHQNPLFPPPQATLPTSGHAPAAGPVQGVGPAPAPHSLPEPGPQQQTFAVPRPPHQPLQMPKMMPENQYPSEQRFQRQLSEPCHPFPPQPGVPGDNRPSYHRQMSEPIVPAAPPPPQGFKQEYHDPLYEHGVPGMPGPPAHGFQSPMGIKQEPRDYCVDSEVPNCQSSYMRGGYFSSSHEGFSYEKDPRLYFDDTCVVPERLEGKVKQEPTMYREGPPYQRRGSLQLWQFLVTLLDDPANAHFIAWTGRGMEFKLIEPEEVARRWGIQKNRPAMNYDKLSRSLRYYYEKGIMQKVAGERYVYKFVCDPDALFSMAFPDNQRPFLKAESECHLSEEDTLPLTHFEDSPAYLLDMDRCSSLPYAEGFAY
# Outline: as §1
# HSF1 = HSF1 (Homo sapiens, UniProt Q00613 1-529); conditions: protein: recombinant; tags: N-terminal GST; chain copies: 3; dsDNA, one strand shown
# HSF1, sequence (Q00613 whole entry): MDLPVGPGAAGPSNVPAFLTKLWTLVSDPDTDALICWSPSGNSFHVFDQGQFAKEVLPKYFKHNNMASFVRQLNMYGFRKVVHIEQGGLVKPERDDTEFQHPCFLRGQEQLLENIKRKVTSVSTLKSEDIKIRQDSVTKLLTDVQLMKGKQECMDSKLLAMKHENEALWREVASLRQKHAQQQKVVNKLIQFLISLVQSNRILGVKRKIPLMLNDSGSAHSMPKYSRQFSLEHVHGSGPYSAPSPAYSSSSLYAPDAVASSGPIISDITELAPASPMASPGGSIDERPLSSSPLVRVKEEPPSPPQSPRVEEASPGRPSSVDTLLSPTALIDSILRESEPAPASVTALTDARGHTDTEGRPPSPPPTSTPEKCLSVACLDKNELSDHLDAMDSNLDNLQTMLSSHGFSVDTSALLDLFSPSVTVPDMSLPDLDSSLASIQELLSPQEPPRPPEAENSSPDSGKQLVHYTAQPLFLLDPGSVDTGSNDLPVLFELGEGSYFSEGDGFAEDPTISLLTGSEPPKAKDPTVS
# Outline: as §1
# SPIC = biological target: T8, SPIC (Homo sapiens, UniProt Q8N5J4 1-248); conditions: protein: recombinant; tags: N-terminal GST; dsDNA, one strand shown
# T8 sequence: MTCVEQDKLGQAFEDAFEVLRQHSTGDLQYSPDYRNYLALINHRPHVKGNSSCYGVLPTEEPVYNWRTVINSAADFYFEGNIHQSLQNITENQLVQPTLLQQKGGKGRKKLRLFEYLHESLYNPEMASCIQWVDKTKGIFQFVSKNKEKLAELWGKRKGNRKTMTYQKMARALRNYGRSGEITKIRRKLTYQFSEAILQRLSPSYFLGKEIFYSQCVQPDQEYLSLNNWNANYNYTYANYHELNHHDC
# Outline: as §1
# ELF4 = ELF4 (Homo sapiens, UniProt Q99607 1-663); conditions: protein: recombinant; tags: N-terminal GST; dsDNA, one strand shown
# ELF4, sequence (Q99607 whole entry): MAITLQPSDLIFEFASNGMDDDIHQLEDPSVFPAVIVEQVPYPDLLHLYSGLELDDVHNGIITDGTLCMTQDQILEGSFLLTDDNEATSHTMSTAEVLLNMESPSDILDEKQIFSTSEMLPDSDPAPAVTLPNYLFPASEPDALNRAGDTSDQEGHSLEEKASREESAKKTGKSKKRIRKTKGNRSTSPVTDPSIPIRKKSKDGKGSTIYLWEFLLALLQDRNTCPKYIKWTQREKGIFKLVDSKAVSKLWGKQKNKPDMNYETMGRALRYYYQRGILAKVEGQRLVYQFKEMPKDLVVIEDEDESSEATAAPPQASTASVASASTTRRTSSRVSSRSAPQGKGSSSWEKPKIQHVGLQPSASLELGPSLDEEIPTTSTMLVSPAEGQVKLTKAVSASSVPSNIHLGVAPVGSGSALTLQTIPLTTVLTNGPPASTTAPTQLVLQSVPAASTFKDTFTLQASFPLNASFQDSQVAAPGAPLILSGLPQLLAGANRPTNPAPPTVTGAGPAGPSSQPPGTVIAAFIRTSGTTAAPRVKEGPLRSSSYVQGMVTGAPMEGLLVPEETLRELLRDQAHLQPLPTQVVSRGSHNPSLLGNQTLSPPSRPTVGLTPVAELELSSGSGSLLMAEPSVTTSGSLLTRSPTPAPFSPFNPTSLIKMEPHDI
# Outline: as §1
# ELK4 = biological target: T9, ELK4 (Homo sapiens, UniProt P28324-2 1-405); conditions: protein: recombinant; tags: N-terminal GST; dsDNA, one strand shown
# T9 sequence: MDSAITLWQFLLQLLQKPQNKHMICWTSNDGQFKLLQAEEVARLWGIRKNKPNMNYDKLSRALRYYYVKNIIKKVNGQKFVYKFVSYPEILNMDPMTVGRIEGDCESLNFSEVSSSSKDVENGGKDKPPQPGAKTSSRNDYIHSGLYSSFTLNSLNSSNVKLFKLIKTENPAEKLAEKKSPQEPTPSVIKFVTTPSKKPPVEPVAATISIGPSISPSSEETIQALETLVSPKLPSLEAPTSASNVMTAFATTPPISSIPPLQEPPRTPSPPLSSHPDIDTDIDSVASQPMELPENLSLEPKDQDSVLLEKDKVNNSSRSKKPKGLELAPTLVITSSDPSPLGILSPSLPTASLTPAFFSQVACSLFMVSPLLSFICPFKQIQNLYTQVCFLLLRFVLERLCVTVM
# Outline: as §1
# ETV2 = biological target: T10, ETV2 (Homo sapiens, UniProt O00321 1-342); conditions: protein: recombinant; tags: N-terminal GST; dsDNA, one strand shown
# T10 sequence: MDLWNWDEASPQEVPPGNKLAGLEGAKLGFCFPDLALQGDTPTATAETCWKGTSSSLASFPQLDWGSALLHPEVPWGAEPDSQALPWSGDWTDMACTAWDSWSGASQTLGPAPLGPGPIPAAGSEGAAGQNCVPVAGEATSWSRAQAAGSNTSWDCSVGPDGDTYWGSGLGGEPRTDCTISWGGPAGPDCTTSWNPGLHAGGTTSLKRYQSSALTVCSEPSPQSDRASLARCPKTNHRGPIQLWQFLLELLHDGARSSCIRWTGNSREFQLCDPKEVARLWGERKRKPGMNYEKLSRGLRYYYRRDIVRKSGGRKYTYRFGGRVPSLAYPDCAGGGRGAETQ
# Outline: as §1
# ELF3 = biological target: T11, ELF3 (Homo sapiens, UniProt P78545 1-371); conditions: protein: recombinant; tags: N-terminal GST; dsDNA, one strand shown
# T11 sequence: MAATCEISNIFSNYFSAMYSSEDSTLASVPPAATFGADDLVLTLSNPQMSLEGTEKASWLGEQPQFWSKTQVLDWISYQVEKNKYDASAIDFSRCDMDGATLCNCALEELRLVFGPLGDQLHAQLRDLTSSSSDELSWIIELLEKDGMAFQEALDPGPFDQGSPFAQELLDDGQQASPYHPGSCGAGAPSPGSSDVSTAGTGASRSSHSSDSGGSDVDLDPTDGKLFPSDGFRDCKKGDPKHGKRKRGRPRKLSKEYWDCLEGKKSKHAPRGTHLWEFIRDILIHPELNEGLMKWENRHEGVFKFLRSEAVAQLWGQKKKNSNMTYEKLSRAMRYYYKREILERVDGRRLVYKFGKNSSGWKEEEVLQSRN
# Outline: as §1
# CRX = CRX (Homo sapiens, UniProt O43186 1-299); conditions: protein: recombinant; tags: N-terminal GST; dsDNA, one strand shown
# CRX, sequence (O43186 whole entry): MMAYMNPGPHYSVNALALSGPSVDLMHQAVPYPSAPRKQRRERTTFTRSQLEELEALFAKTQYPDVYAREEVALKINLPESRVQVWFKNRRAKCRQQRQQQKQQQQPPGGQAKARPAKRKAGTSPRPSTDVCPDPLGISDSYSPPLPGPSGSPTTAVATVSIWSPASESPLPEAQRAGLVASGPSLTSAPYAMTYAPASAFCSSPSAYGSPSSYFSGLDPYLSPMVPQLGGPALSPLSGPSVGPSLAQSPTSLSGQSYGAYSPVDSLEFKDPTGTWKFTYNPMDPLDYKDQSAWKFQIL
# Outline: as §1
# ETV1 = ETV1 (Homo sapiens, UniProt P50549 1-477); conditions: protein: recombinant; tags: N-terminal GST; dsDNA, one strand shown
# ETV1, sequence (P50549 whole entry): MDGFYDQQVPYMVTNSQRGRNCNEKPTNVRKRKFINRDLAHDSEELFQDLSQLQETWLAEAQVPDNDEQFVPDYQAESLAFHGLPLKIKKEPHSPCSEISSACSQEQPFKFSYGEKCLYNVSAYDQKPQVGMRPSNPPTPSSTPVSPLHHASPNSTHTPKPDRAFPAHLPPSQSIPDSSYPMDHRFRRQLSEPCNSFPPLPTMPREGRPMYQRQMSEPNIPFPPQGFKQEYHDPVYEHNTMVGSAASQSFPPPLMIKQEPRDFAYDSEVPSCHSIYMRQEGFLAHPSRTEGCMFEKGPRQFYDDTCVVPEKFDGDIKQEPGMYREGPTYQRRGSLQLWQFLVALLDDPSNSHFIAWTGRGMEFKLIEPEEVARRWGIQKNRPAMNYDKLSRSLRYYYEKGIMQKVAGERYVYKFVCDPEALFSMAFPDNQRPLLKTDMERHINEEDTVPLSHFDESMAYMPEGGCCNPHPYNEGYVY
# Outline: as §1
sequence,measurement,setting,value
TGTTAC,binding signal,FLI1,"1.49 fold enrichment (6-mer frequency, TF over GST control)"
same,binding signal,ELK1,"1.55 fold enrichment (6-mer frequency, TF over GST control)"
same,binding signal,GABPA,"1.39 fold enrichment (6-mer frequency, TF over GST control)"
same,binding signal,ERG,"1.49 fold enrichment (6-mer frequency, TF over GST control)"
same,binding signal,ELF1,"1.43 fold enrichment (6-mer frequency, TF over GST control)"
same,binding signal,EHF,"1.53 fold enrichment (6-mer frequency, TF over GST control)"
same,binding signal,SPI1,"1.36 fold enrichment (6-mer frequency, TF over GST control)"
same,binding signal,SPIB,"1.43 fold enrichment (6-mer frequency, TF over GST control)"
same,binding signal,ELK3,"1.53 fold enrichment (6-mer frequency, TF over GST control)"
same,binding signal,FEV,"1.4 fold enrichment (6-mer frequency, TF over GST control)"
same,binding signal,ETV5,"1.47 fold enrichment (6-mer frequency, TF over GST control)"
same,binding signal,HSF1,"1.12 fold enrichment (6-mer frequency, TF over GST control)"
same,binding signal,SPIC,"1.42 fold enrichment (6-mer frequency, TF over GST control)"
same,binding signal,ELF4,"1.47 fold enrichment (6-mer frequency, TF over GST control)"
same,binding signal,ELK4,"1.51 fold enrichment (6-mer frequency, TF over GST control)"
same,binding signal,ETV2,"1.58 fold enrichment (6-mer frequency, TF over GST control)"
same,binding signal,ELF3,"1.39 fold enrichment (6-mer frequency, TF over GST control)"
same,binding signal,CRX,"1.19 fold enrichment (6-mer frequency, TF over GST control)"
same,binding signal,ETV1,"1.4 fold enrichment (6-mer frequency, TF over GST control)"
